The panel holds about 83,000 compounds, 20% with a hit somewhere; the sample as a whole holds those more often.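 Testing used 96-well plates and a 48-hour single-concentration exposure. Example: -40 means 40% of the starting cells died.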 A number with no mark means an inactive call. The source made the active and inactive calls. The calls were made as follows: active = growth percent below 10; inactive = the rest.

In one experiment the test system is DU-145 prostate. The experiment can be described thus: NCI-60 one-dose screen, 48 h (100 = growth as untreated, 0 = no growth, -100 = all killed). The conditions noted are these: 10 µM unless noted.
Regarding `O=C(NCc1ccco1)C1CCN(S(=O)(=O)c2ccc(Cl)cc2)CC1`, the growth is -18.5% (active).
Consider `C(=C\c1ccccc1)/CN1CCN(C(c2ccccc2)c2ccccc2)CC1`, for which the growth is 109%.
Turning to `O=C(Nc1nc2ccccc2[nH]1)C(=O)Nc1nc2ccccc2[nH]1`, the growth is 114%.
For `Brc1ccccc1Nc1ccc2nnc(-c3ccncc3)n2n1`, the growth is 113%.
As to `COC(=O)[C@@H]1CCCN1C(=O)[C@@H]1CCCN1C(=O)[C@@H](Cc1c[nH]c2ccccc12)NC(=S)Nc1cc(C(F)(F)F)cc(C(F)(F)F)c1`, the growth is 80.5%.
`COc1ccc(C2OCC(C)(C)CO2)cc1OC`: the growth was 107%.
On to `O=c1[nH]c(=S)[nH]c(=O)n1Cc1cccc2ccccc12`, for which the growth is 116%.
Consider `C=CC(=O)N1CC2(CCC(n3nc(-c4ccc(Oc5ccccc5)cc4)c4c(N)ncnc43)CC2)C1`, for which the growth is -52.3% (active).
With `Cc1nc(NC(=O)COc2cccc(/C=C3\COc4ccccc4C3=O)c2)sc1C`, the growth was 63.1%.
For the compound `Cc1ccc(N=c2nc3sc4c(C)ccc(C)c4n3c(N)c2C#N)cc1`, the growth was 105%.
For the compound `CN1CCN(c2nc(-c3ccncc3)nc3sc4c(c23)CCCCCC4)CC1`, the growth is 91%.
As for `Nc1ccccc1-c1n[nH]c(=O)[nH]c1=O`, the growth was 121%.
With `CCOC(=O)C1=C(C)N2C(=NC3=C(CCCC/C3=C\c3cc(OC)c(OC)c(OC)c3)C2c2cc(OC)c(OC)c(OC)c2)S1` (stereo not drawn), the growth was 86%.
For `Cc1cc(=O)[nH]n1-c1cc(Cl)ccc1N`, the growth is 132%.
As to `COCCOC1=C(Cl)C(=O)c2ccccc2C1=O`, the growth was 38.7%.
With `Cc1nn2c(-c3nc4ccc(Cl)cc4[nH]3)c(-c3ccc(F)cc3)nc2s1`, the growth was 104%.
Take `Oc1ccc(Cl)cc1CNc1nc2ccccc2[nH]1`: the growth is -50.6% (active).
On the same count and under the same terms, the value for `CN([N-]C(=O)CC(=O)[N-]N(C)C(=S)c1ccccc1)C(=S)c1ccccc1.[Cu+2]` was -74.1% (active); that for `COc1ccc(-c2nc3sc(C)nn3c2-c2nc3cc(C)c(C)cc3[nH]2)cc1` was 101%.
Take `Cc1ccc2c(c1)c(Sc1ccc(C(=O)NO)cc1)c1n2CN(C)CC1`: the growth was 11.7%.
For the compound `FC(F)(F)c1cc(CNc2ncc(Br)c(Cl)n2)cc(C(F)(F)F)c1`, the growth was 107%.
Consider `O=C1C(OCCOc2ccccc2)=C(OCCOc2ccccc2)C(=O)c2ccccc21`, for which the growth is 56.7%.
On the same count and under the same terms, the value for `CC(=O)Nc1ccccc1-c1n[nH]c(=O)[nH]c1=O` was 107%; that for `N#Cc1ccc(C(F)(F)F)nc1N1CCC(C(=O)Nc2ccc(Cl)cc2)CC1` was 86.6%.
`COc1cccc(Nc2nc(NCCO)c3ccccc3n2)c1`: the growth is 97%.
On to `O=c1[nH]c(-c2ccccn2)nc2sc3c(c12)CCCCCC3`, for which the growth was 48.8%.
Regarding `CC(=O)Nc1ccc(Sc2ccc([N+](=O)[O-])o2)cc1`, the growth was 34.7%.
On the same count and under the same terms, next, `CN1CCc2c(c3ccccc3c3ccccc23)C1`: 45.7%; `FC(F)(F)c1ccc2c(c1)n1cnnc1c1nncn21`: 118%.
With `CC(C)OC1=C(Cl)C(=O)c2ccccc2C1=O`, the growth is 119%.
With `CCOC(=O)C(CC(c1ccccc1)N1CCCCC1)[N+](=O)[O-]` (stereo not drawn), the growth was 94.4%.
For `CC[Si](CC)(CC)OC1[C@@H](O[Si](CC)(CC)CC)[C@@H](CNC(=O)NC)O[C@H]1n1cnc2c(NC(=O)Nc3ccccc3)ncnc21` (stereo partly drawn), the growth was 89.3%.
As for `Cc1ccc2nc(NC(=O)CSC(=S)N3CCN(C)CC3)sc2c1`, the growth was 122%.
For the compound `CCCOC(=O)c1ccc2c(c1)[N+](=O)C(C(=O)c1ccccc1)=C(C(F)(F)F)[N+]2=O`, the growth is -97.2% (active).
In the case of `CCOC(=O)C1=C(C)N2C(=NC3=C(CCCC/C3=C\c3ccccc3)C2c2ccccc2)S1` (stereo not drawn), the growth is 105%.
Regarding `Nc1c(Br)cc(Br)cc1-c1n[nH]c(=O)[nH]c1=O`, the growth is 114%.
Turning to `c1ccc(-c2nc(N3CCOCC3)c3c4c(sc3n2)CCCCCC4)nc1`, the growth was 76.1%.
As for `CC(C)(C)[Si](C)(C)OC1[C@@H](CNC(=O)NC(=O)CCl)O[C@@H](n2cnc3c(N)ncnc32)[C@H]1O[Si](C)(C)C(C)(C)C` (stereo partly drawn), the growth was 23%.
As to `O=c1[nH]c(-c2ccncc2)nc2sc3c(c12)CCCCCC3`, the growth was 77.5%.

The subject of the next experiment is K-562 leukemia. The experiment is described as above. As to conditions: 10 µM unless noted.
As to `O=C(NCc1ccco1)C1CCN(S(=O)(=O)c2ccc(Cl)cc2)CC1`, the growth is 13.9%.
Regarding `C(=C\c1ccccc1)/CN1CCN(C(c2ccccc2)c2ccccc2)CC1`, the growth was 79.2%.
For `O=C(Nc1nc2ccccc2[nH]1)C(=O)Nc1nc2ccccc2[nH]1`, the growth is 94.1%.
As for `Brc1ccccc1Nc1ccc2nnc(-c3ccncc3)n2n1`, the growth was 46.9%.
Consider `COC(=O)[C@@H]1CCCN1C(=O)[C@@H]1CCCN1C(=O)[C@@H](Cc1c[nH]c2ccccc12)NC(=S)Nc1cc(C(F)(F)F)cc(C(F)(F)F)c1`, for which the growth is 15.4%.
Take `COc1ccc(C2OCC(C)(C)CO2)cc1OC`: the growth is 101%.
Same read-out and setting: the value for `O=c1[nH]c(=S)[nH]c(=O)n1Cc1cccc2ccccc12` was 90.1%; that for `C=CC(=O)N1CC2(CCC(n3nc(-c4ccc(Oc5ccccc5)cc4)c4c(N)ncnc43)CC2)C1` was 3.48% (active); that for `Cc1nc(NC(=O)COc2cccc(/C=C3\COc4ccccc4C3=O)c2)sc1C` was -65.2% (active).
For the compound `Cc1ccc(N=c2nc3sc4c(C)ccc(C)c4n3c(N)c2C#N)cc1`, the growth is 88.6%.
In the case of `CN1CCN(c2nc(-c3ccncc3)nc3sc4c(c23)CCCCCC4)CC1`, the growth was 35.5%.
Same read-out and setting: the value for `Nc1ccccc1-c1n[nH]c(=O)[nH]c1=O` was 107%.
Consider `CCOC(=O)C1=C(C)N2C(=NC3=C(CCCC/C3=C\c3cc(OC)c(OC)c(OC)c3)C2c2cc(OC)c(OC)c(OC)c2)S1` (stereo not drawn), for which the growth was 31.2%.
For `Cc1cc(=O)[nH]n1-c1cc(Cl)ccc1N`, the growth is 99.4%.
Turning to `COCCOC1=C(Cl)C(=O)c2ccccc2C1=O`, the growth is 8.89% (active).
Take `Cc1nn2c(-c3nc4ccc(Cl)cc4[nH]3)c(-c3ccc(F)cc3)nc2s1`: the growth was 88.6%.
For `Oc1ccc(Cl)cc1CNc1nc2ccccc2[nH]1`, the growth is -50.4% (active).
Take `CN([N-]C(=O)CC(=O)[N-]N(C)C(=S)c1ccccc1)C(=S)c1ccccc1.[Cu+2]`: the growth is -29.7% (active).
For `COc1ccc(-c2nc3sc(C)nn3c2-c2nc3cc(C)c(C)cc3[nH]2)cc1`, the growth is 97.2%.
On the same count and under the same terms, next, `Cc1ccc2c(c1)c(Sc1ccc(C(=O)NO)cc1)c1n2CN(C)CC1`: 11.5%; `FC(F)(F)c1cc(CNc2ncc(Br)c(Cl)n2)cc(C(F)(F)F)c1`: 89.1%.
Consider `O=C1C(OCCOc2ccccc2)=C(OCCOc2ccccc2)C(=O)c2ccccc21`, for which the growth is 66.4%.
For the compound `CC(=O)Nc1ccccc1-c1n[nH]c(=O)[nH]c1=O`, the growth is 107%.
`N#Cc1ccc(C(F)(F)F)nc1N1CCC(C(=O)Nc2ccc(Cl)cc2)CC1`: the growth is 49.3%.
On to `COc1cccc(Nc2nc(NCCO)c3ccccc3n2)c1`, for which the growth is 42.7%.
For the compound `O=c1[nH]c(-c2ccccn2)nc2sc3c(c12)CCCCCC3`, the growth was 20.4%.
Consider `CC(=O)Nc1ccc(Sc2ccc([N+](=O)[O-])o2)cc1`, for which the growth is 17.6%.
Take `CN1CCc2c(c3ccccc3c3ccccc23)C1`: the growth is 27.1%.
In the case of `FC(F)(F)c1ccc2c(c1)n1cnnc1c1nncn21`, the growth was 100%.
For the compound `CC(C)OC1=C(Cl)C(=O)c2ccccc2C1=O`, the growth was 22.8%.
For the compound `CCOC(=O)C(CC(c1ccccc1)N1CCCCC1)[N+](=O)[O-]` (stereo not drawn), the growth was 69.5%.
For `CC[Si](CC)(CC)OC1[C@@H](O[Si](CC)(CC)CC)[C@@H](CNC(=O)NC)O[C@H]1n1cnc2c(NC(=O)Nc3ccccc3)ncnc21` (stereo partly drawn), the growth was 15.9%.
Turning to `Cc1ccc2nc(NC(=O)CSC(=S)N3CCN(C)CC3)sc2c1`, the growth was 106%.
In the case of `CCCOC(=O)c1ccc2c(c1)[N+](=O)C(C(=O)c1ccccc1)=C(C(F)(F)F)[N+]2=O`, the growth is -74% (active).
Turning to `CCOC(=O)C1=C(C)N2C(=NC3=C(CCCC/C3=C\c3ccccc3)C2c2ccccc2)S1` (stereo not drawn), the growth was 99.2%.
The same measure, in the same setting: next, `Nc1c(Br)cc(Br)cc1-c1n[nH]c(=O)[nH]c1=O`: 102%.
Take `c1ccc(-c2nc(N3CCOCC3)c3c4c(sc3n2)CCCCCC4)nc1`: the growth was 32%.
On to `CC(C)(C)[Si](C)(C)OC1[C@@H](CNC(=O)NC(=O)CCl)O[C@@H](n2cnc3c(N)ncnc32)[C@H]1O[Si](C)(C)C(C)(C)C` (stereo partly drawn), for which the growth is -33.9% (active).
Still for that read-out and setting: the value for `O=c1[nH]c(-c2ccncc2)nc2sc3c(c12)CCCCCC3` was 88.1%.
